# Measured values: publication PMC7862700, “An all-to-all approach to the identification of sequence-specific readers for epigenetic DNA modifications on cytosine”
# What was measured:
# Assay in all cases: DAPPL (digital affinity profiling via proximity ligation, sequencing); 10 mM Tris-HCl pH 7.5, 50 mM NaCl, 1 mM DTT, 4% glycerol, room temperature, 30 min; GST-TFs on glutathione beads, 16-mer random dsDNA library, 0.1% formaldehyde crosslink after washing; high values mean tight binding
# FLI1 = molecular target: T1, FLI1 (Homo sapiens, UniProt Q01543 1-452); conditions: protein: recombinant; tags: N-terminal GST; dsDNA, one strand shown
# T1 sequence: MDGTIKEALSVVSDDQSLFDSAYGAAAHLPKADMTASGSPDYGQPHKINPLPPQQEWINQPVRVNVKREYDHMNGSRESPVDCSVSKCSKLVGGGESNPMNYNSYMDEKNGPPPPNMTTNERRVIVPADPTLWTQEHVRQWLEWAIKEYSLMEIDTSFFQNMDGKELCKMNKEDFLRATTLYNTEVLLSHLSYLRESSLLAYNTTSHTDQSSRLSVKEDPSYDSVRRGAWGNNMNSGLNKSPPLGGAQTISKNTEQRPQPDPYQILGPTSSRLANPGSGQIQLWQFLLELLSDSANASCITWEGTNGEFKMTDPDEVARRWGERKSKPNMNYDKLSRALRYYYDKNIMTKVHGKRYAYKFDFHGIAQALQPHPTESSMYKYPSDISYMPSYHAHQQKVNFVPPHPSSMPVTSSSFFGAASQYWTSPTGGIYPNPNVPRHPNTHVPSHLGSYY
# Procedure, shortened: (§1)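 Human transcription factors fused to GST were expressed in yeast, captured on glutathione beads, given DNA barcodes and pooled with a GST-only negative control. Pools were incubated with 200 nmole of a 16-mer random double-stranded DNA library in Tris/NaCl/DTT/glycerol buffer at room temperature for 30 min. They were then washed, crosslinked with 0.1% formaldehyde, proximity-ligated (BsaI/T4 ligase, 1 h, 37 °C), PCR-amplified and sequenced on an Illumina NextSeq500. Binding signal is each 6-mer's read frequency for a factor divided by its frequency for the GST control.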
# ELK1 = molecular target: T2, ELK1 (Homo sapiens, UniProt P19419 1-428); conditions: protein: recombinant; tags: N-terminal GST; dsDNA, one strand shown
# T2 sequence: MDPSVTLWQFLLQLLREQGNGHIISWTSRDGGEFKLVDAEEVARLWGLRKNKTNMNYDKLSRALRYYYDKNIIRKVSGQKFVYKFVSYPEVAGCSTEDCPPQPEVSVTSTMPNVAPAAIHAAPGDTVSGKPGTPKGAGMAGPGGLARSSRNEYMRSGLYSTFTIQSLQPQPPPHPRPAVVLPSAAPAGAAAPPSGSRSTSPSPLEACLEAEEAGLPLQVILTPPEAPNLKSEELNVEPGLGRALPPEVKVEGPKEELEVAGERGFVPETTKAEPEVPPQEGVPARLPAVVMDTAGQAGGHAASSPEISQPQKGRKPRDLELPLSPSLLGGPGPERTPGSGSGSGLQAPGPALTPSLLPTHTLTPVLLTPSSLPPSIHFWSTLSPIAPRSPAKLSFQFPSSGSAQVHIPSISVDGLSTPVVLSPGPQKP
# Procedure, shortened: as §1
# GABPA = molecular target: T3, GABPA (Homo sapiens, UniProt Q06546 1-454); conditions: protein: recombinant; tags: N-terminal GST; dsDNA, one strand shown
# T3 sequence: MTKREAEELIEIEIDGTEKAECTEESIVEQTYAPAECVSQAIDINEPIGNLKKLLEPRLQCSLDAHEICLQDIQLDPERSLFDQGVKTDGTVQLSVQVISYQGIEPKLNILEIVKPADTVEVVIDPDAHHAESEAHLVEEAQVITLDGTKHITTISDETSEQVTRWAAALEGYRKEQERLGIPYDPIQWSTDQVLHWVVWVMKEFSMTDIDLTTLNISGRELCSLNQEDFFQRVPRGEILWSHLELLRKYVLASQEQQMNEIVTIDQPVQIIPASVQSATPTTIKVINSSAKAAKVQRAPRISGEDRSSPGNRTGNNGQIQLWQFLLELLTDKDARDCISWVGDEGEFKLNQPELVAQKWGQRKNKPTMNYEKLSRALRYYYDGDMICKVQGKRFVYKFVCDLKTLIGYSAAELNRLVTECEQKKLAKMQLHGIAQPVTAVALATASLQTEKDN
# Procedure, shortened: as §1
# ERG = molecular target: T4, ERG (Homo sapiens, UniProt P11308 1-479); conditions: protein: recombinant; tags: N-terminal GST; dsDNA, one strand shown
# T4 sequence: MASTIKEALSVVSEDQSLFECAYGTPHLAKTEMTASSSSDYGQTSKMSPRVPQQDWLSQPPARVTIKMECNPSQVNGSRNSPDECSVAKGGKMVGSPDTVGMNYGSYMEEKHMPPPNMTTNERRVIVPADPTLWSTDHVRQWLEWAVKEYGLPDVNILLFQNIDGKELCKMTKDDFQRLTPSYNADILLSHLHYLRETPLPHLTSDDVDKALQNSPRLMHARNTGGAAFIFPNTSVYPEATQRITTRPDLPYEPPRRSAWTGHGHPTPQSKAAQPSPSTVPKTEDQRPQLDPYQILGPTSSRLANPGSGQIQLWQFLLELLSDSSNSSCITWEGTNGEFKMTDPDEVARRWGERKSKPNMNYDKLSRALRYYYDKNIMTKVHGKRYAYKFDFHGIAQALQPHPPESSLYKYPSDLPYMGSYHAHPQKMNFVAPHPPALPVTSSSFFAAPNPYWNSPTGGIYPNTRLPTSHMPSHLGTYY
# Procedure, shortened: as §1
# ELF1 = ELF1 (Homo sapiens, UniProt P32519 1-619); conditions: protein: recombinant; tags: N-terminal GST; dsDNA, one strand shown
# Chain of ELF1 (P32519 whole entry): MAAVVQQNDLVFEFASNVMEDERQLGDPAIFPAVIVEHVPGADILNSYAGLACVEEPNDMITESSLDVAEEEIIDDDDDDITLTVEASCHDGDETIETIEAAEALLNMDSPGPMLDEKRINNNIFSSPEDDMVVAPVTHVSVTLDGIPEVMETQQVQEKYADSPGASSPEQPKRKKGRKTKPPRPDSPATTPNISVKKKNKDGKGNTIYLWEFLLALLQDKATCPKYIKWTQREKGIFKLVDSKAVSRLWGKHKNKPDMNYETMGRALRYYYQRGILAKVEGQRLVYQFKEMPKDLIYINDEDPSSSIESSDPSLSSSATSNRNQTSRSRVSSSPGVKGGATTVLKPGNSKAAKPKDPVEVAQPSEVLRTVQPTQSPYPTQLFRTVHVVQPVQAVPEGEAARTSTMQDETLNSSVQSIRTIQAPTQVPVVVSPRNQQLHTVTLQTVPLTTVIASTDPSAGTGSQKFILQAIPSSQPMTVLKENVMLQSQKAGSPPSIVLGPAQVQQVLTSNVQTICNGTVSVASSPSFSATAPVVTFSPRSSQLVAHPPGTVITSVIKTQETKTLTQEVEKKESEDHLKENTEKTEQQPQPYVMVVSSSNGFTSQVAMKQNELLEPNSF
# Procedure, shortened: as §1
# EHF = molecular target: T5, EHF (Homo sapiens, UniProt Q9NZC4 1-300); conditions: protein: recombinant; tags: N-terminal GST; dsDNA, one strand shown
# T5 sequence: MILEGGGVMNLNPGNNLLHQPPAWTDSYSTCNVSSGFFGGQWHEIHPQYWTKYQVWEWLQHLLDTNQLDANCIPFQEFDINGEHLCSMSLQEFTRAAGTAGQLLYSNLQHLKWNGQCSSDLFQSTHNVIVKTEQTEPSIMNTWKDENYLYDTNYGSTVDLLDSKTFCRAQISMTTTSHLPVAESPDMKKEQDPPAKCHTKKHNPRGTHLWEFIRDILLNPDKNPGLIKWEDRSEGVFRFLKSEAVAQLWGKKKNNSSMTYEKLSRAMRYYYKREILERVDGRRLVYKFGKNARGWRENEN
# Procedure, shortened: as §1
# SPI1 = SPI1 (Homo sapiens, UniProt P17947 1-270); conditions: protein: recombinant; tags: N-terminal GST; dsDNA, one strand shown
# Procedure, shortened: as §1
# SPIB = SPIB (Homo sapiens, UniProt Q01892 1-262); conditions: protein: recombinant; tags: N-terminal GST; dsDNA, one strand shown
# Chain of SPIB (Q01892 whole entry): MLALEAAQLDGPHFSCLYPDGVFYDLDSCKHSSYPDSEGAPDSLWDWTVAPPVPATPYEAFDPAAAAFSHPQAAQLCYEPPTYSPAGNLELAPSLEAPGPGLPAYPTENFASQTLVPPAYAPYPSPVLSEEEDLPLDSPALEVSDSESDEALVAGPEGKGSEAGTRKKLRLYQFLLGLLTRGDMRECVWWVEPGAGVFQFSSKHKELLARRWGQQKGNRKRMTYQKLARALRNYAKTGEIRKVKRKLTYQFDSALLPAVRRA
# Procedure, shortened: as §1
# ELK3 = molecular target: T6, ELK3 (Homo sapiens, UniProt P41970 1-407); conditions: protein: recombinant; tags: N-terminal GST; dsDNA, one strand shown
# T6 sequence: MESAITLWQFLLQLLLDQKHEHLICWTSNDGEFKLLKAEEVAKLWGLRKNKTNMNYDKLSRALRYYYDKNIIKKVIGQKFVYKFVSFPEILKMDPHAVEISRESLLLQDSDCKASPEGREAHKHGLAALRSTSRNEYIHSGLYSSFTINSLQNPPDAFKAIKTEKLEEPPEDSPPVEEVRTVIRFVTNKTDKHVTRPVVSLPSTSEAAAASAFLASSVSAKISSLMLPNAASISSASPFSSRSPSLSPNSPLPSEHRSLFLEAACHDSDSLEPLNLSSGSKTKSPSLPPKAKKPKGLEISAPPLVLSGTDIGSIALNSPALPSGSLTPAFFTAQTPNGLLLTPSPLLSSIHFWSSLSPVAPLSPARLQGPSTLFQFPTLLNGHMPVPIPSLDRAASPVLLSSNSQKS
# Procedure, shortened: as §1
# FEV = molecular target: T7, FEV (Homo sapiens, UniProt Q99581 1-238); conditions: protein: recombinant; tags: N-terminal GST; dsDNA, one strand shown
# T7 sequence: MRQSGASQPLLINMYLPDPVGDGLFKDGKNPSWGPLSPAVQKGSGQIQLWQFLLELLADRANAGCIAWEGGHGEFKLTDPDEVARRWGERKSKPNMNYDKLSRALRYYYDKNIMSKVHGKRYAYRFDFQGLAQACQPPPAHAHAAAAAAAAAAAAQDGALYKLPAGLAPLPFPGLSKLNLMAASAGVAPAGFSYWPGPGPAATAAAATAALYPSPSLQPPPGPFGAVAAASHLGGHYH
# Procedure, shortened: as §1
# ETV5 = ETV5 (Homo sapiens, UniProt P41161 1-510); conditions: protein: recombinant; tags: N-terminal GST; dsDNA, one strand shown
# Chain of ETV5 (P41161 whole entry): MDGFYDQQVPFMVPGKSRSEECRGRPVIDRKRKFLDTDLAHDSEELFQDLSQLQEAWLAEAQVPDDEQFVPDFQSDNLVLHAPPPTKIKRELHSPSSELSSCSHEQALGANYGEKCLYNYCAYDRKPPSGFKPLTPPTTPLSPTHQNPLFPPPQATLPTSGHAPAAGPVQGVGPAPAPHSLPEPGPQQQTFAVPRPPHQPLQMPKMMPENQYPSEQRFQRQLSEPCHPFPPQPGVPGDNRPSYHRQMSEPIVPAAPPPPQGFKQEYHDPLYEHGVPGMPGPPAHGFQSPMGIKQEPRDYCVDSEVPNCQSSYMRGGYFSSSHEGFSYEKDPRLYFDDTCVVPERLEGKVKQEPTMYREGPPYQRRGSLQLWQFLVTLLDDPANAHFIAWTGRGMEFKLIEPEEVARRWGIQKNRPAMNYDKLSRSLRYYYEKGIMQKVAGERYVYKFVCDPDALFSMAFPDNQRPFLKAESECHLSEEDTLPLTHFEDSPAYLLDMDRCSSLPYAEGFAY
# Procedure, shortened: as §1
# HSF1 = HSF1 (Homo sapiens, UniProt Q00613 1-529); conditions: protein: recombinant; tags: N-terminal GST; chain copies: 3; dsDNA, one strand shown
# Chain of HSF1 (Q00613 whole entry): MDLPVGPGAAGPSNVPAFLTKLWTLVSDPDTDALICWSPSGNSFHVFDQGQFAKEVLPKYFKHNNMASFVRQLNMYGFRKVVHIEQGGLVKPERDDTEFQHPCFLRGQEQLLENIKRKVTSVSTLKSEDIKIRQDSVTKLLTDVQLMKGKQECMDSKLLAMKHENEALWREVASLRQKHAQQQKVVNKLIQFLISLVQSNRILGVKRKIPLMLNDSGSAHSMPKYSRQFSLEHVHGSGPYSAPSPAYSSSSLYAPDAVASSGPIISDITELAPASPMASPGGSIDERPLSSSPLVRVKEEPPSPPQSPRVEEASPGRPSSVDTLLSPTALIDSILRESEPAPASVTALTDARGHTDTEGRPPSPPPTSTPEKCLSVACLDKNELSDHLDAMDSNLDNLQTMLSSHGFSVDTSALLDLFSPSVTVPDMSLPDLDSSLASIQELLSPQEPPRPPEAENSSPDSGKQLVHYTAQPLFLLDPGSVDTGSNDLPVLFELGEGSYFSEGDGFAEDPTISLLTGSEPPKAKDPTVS
# Procedure, shortened: as §1
# SPIC = molecular target: T8, SPIC (Homo sapiens, UniProt Q8N5J4 1-248); conditions: protein: recombinant; tags: N-terminal GST; dsDNA, one strand shown
# T8 sequence: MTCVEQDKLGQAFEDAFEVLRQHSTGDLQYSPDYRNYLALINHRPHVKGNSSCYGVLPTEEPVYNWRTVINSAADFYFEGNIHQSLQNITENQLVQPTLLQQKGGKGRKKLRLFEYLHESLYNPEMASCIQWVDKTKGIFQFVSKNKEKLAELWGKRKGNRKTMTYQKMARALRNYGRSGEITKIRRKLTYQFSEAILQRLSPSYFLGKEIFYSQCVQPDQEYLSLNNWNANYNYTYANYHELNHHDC
# Procedure, shortened: as §1
# ELF4 = ELF4 (Homo sapiens, UniProt Q99607 1-663); conditions: protein: recombinant; tags: N-terminal GST; dsDNA, one strand shown
# Chain of ELF4 (Q99607 whole entry): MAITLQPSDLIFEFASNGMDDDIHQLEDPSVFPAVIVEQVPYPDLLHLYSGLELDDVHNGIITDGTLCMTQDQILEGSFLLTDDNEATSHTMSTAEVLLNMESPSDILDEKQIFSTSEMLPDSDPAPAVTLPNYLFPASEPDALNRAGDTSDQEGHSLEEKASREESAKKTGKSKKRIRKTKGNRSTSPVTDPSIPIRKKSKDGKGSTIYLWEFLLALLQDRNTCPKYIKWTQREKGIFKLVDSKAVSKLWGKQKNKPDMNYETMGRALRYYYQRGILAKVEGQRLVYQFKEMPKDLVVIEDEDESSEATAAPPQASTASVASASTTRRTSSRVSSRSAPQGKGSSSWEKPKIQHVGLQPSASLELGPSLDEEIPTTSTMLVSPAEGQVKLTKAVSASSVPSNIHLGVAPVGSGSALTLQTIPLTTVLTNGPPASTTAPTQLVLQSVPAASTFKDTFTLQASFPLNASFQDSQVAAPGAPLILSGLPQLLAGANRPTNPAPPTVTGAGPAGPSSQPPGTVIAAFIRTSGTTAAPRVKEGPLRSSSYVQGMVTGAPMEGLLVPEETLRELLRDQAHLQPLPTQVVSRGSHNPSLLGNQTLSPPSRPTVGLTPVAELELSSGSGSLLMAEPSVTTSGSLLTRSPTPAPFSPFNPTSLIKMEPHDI
# Procedure, shortened: as §1
# ELK4 = molecular target: T9, ELK4 (Homo sapiens, UniProt P28324-2 1-405); conditions: protein: recombinant; tags: N-terminal GST; dsDNA, one strand shown
# T9 sequence: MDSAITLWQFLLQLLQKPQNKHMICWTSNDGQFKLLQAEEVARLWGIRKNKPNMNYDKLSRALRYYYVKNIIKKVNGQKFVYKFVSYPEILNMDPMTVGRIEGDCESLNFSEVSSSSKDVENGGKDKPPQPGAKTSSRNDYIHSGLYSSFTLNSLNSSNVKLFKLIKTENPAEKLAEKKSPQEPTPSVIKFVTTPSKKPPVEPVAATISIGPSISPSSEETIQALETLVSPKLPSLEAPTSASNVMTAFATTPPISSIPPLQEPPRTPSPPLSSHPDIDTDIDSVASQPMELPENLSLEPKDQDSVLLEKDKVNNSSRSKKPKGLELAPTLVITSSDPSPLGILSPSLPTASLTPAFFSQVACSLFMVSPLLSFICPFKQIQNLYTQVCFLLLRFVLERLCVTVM
# Procedure, shortened: as §1
# ETV2 = molecular target: T10, ETV2 (Homo sapiens, UniProt O00321 1-342); conditions: protein: recombinant; tags: N-terminal GST; dsDNA, one strand shown
# T10 sequence: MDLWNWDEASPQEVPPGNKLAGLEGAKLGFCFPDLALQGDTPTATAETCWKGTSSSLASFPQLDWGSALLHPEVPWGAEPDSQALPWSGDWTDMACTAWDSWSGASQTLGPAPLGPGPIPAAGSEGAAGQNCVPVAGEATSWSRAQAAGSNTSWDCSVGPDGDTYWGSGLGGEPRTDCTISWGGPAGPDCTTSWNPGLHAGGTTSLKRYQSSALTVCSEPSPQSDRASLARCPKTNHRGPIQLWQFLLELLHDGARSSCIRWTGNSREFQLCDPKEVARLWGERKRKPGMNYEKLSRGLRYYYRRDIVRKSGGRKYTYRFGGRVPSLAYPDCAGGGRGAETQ
# Procedure, shortened: as §1
# ELF3 = molecular target: T11, ELF3 (Homo sapiens, UniProt P78545 1-371); conditions: protein: recombinant; tags: N-terminal GST; dsDNA, one strand shown
# T11 sequence: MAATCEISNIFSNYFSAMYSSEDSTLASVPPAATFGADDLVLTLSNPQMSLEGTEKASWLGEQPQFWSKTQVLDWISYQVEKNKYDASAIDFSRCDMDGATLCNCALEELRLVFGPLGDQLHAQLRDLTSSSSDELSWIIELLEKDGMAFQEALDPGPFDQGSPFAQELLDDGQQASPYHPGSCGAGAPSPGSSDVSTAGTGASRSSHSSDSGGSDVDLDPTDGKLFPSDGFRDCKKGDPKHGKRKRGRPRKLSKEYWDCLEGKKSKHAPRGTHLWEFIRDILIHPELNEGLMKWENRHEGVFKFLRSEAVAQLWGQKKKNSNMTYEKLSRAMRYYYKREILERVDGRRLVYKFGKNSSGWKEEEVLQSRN
# Procedure, shortened: as §1
# CRX = CRX (Homo sapiens, UniProt O43186 1-299); conditions: protein: recombinant; tags: N-terminal GST; dsDNA, one strand shown
# Chain of CRX (O43186 whole entry): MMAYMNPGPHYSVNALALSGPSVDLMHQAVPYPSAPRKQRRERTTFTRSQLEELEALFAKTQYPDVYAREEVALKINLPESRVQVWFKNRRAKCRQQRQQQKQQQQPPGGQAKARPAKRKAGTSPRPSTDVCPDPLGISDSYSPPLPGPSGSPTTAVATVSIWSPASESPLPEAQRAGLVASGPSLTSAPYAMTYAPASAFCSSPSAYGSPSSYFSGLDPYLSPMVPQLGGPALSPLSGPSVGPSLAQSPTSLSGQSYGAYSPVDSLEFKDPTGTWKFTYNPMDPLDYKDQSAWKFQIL
# Procedure, shortened: as §1
# ETV1 = ETV1 (Homo sapiens, UniProt P50549 1-477); conditions: protein: recombinant; tags: N-terminal GST; dsDNA, one strand shown
# Chain of ETV1 (P50549 whole entry): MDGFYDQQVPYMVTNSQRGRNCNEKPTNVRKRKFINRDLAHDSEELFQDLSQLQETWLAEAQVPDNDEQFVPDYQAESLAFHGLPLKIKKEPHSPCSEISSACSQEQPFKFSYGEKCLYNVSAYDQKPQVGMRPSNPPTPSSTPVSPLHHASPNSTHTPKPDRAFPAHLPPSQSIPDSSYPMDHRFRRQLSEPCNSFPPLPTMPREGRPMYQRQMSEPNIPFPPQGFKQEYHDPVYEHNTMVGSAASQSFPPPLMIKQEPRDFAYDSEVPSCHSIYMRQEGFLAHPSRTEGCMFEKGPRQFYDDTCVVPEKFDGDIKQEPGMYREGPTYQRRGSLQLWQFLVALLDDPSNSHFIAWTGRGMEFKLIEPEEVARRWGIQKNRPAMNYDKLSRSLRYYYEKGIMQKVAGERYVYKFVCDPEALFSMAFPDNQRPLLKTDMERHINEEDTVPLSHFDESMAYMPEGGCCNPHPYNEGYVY
# Procedure, shortened: as §1
sequence,measurement,setting,value
TGCTGG,binding signal,FLI1,"1.08 fold enrichment (6-mer frequency, TF over GST control)"
same,binding signal,ELK1,"1.09 fold enrichment (6-mer frequency, TF over GST control)"
same,binding signal,GABPA,"1.08 fold enrichment (6-mer frequency, TF over GST control)"
same,binding signal,ERG,"1.01 fold enrichment (6-mer frequency, TF over GST control)"
same,binding signal,ELF1,"1.11 fold enrichment (6-mer frequency, TF over GST control)"
same,binding signal,EHF,"1.11 fold enrichment (6-mer frequency, TF over GST control)"
same,binding signal,SPI1,"1.19 fold enrichment (6-mer frequency, TF over GST control)"
same,binding signal,SPIB,"1.1 fold enrichment (6-mer frequency, TF over GST control)"
same,binding signal,ELK3,"1.14 fold enrichment (6-mer frequency, TF over GST control)"
same,binding signal,FEV,"1.09 fold enrichment (6-mer frequency, TF over GST control)"
same,binding signal,ETV5,"1.04 fold enrichment (6-mer frequency, TF over GST control)"
same,binding signal,HSF1,"1.43 fold enrichment (6-mer frequency, TF over GST control)"
same,binding signal,SPIC,"1.06 fold enrichment (6-mer frequency, TF over GST control)"
same,binding signal,ELF4,"1.12 fold enrichment (6-mer frequency, TF over GST control)"
same,binding signal,ELK4,"1.27 fold enrichment (6-mer frequency, TF over GST control)"
same,binding signal,ETV2,"1.22 fold enrichment (6-mer frequency, TF over GST control)"
same,binding signal,ELF3,"1.02 fold enrichment (6-mer frequency, TF over GST control)"
same,binding signal,CRX,"1.03 fold enrichment (6-mer frequency, TF over GST control)"
same,binding signal,ETV1,"1.08 fold enrichment (6-mer frequency, TF over GST control)"
